The values below come from PubChem BioAssay AID1851 (National Center for Advancing Translational Sciences (NCATS), 2009).

The campaign covered roughly 16,000 compounds. About 5,100 (32%) were called active. Roughly 25% stayed inconclusive and do not appear here. This is one part of the list. Values without a mark were called inactive. The call rests on the fitted dose curve; in most records, active means well fitted curve in the direction sought with a large enough effect; inconclusive means small, poorly fitted or top-dose-only effect, or effect the other way; inactive means no such curve, though single readings can be large or run the other way.
On the % scale 0 is the no-effect control and ±100 the full control effect.

Cytochrome P450 3A4 (Homo sapiens), sequence (P08684 whole entry, looked up): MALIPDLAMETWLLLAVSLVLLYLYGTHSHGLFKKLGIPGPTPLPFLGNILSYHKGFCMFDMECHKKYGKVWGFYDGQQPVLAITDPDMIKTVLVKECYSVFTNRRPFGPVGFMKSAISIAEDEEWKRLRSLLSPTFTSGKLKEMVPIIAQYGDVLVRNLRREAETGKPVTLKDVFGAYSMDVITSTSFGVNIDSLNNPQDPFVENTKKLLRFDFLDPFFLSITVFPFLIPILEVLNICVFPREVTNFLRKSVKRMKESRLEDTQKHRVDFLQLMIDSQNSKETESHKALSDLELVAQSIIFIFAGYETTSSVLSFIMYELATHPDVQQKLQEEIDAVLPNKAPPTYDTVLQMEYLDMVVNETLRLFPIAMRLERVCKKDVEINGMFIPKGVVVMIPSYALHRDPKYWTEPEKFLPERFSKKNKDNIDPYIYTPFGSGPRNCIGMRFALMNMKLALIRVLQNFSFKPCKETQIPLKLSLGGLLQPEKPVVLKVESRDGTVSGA

The assay has as its target Cytochrome P450 3A4 (Homo sapiens) (UniProt P08684). The experiment in a line: Cytochrome panel assay with activity outcomes. The following applies: recombinant CYP, pro-luciferin dealkylation, luminescence, p450-cyp3a4; series mostly up to 57.1 µM; activity, negative = inhibition: at the top concentration.
In the case of `O=C(O)C(Cl)(c1ccccc1)c1ccccc1`, the activity, negative = inhibition was -5.68% [at 11.4 µM].
As to `Cc1ccc(S(=O)(=O)N(Cc2ccccc2)c2ccccc2C(=O)NCc2ccco2)cc1`, the AC50 – broadly, the concentration at which the activity in the assay is half-maximal – is 2.51 µM (active).
Regarding `CCN(CC)C(=O)CSc1nnc(-c2ccncc2)n1N`, the “activity, negative = inhibition” value is -8%.
As to `O=C(Nc1cccc(F)c1)N1CC[C@@]2(CCCN(S(=O)(=O)c3ccccc3)C2)C1`, the half-maximal activity concentration (AC50) was 25.1 µM (active).
Regarding `COc1ccc(NC(=O)Cn2cccc2)c(OC)c1`, the “activity, negative = inhibition” value is -28.6%.
With `CCC/C=C(\CCC)C(NS(=O)(=O)c1cccc2cccnc12)c1ccc(-c2ccccc2)cc1` (stereo not drawn), the AC50 is 3.16 µM (active).
Regarding `Cc1cc(C)nc(Nc2n[nH]c(COc3ccc4ccccc4c3)n2)n1`, the half-maximal activity concentration (AC50) was 5.01 µM (active).
Take `O=C(Nc1cc2ccccc2oc1=O)C1CCCCC1`: the activity, negative = inhibition is 10.7% [at 2.29 µM].
Take `CCN(CC)c1nc2ccccc2[nH]1`: the “activity, negative = inhibition” value was -13.8%.
As to `Cc1sc(NC(=O)c2ccco2)c(C(c2cccnc2)N2CCCC2)c1C` (stereo not drawn), the AC50 was 1.58 µM (active).
Consider `CC(=O)Nc1ccc(S(=O)(=O)NCC2CCC(C(=O)N3CCN(c4ccccn4)CC3)CC2)cc1` (stereo not drawn), for which the AC50 is 12.6 µM (active).
On to `COC(=O)C(C(=O)OC)C(C[N+](=O)[O-])c1ccc(OC)c(OC)c1` (stereo not drawn), for which the activity, negative = inhibition was -7.76% [at 2.29 µM].
In the case of `O=C1CCCN1CC(O)CS(=O)(=O)c1ccccc1` (stereo not drawn), the “activity, negative = inhibition” value was -2.95%.
`Cc1onc(-c2c(F)cccc2Cl)c1C(=O)N[C@@H]1C(=O)N2[C@H]1SC(C)(C)[C@H]2C(=O)O`: the activity, negative = inhibition was -13.2% [at 11.4 µM].
The same measure, in the same setting: the same measure for `N#C/C(=C/N1CCOCC1)c1ccccc1`: 2.4%.
In the case of `NCCNCC1CCNCC1`, the activity, negative = inhibition is -29.4% [at 11.4 µM].
As for `Cc1noc(C)c1C(=O)N1CCC2(CC1)CN(c1ncccn1)C2`, the “activity, negative = inhibition” value was -3.04%.
Take `O=C(N/N=C/c1cccc(OC2CSC2)c1)c1ccccc1O`: the activity, negative = inhibition is -1.49% [at 2.29 µM].
Take `Cc1ccc2nc(Nc3nc(-c4ccccc4)cc(=O)[nH]3)nc(C)c2c1`: the AC50 was 2.51 µM (active).
Consider `CN(C)Cc1cc(Cl)c(O)c(CN(C)C)c1`, for which the “activity, negative = inhibition” value was -5.94% [at 11.4 µM].
For the compound `O=C1[C@H]2[C@H]3[C@H](O)[C@H](O)C/C(=N/OC[C@@H](O)COCc4ccco4)[C@H]3CC[C@@H]2C(=O)N1C[C@@H]1CCCO1`, the activity, negative = inhibition is -13.4% [at 11.4 µM].
On to `CCOC(=O)c1cc(CC)sc1NC(=O)c1cc(OCC)c(OCC)c(OCC)c1`, for which the AC50 was 22.4 µM (active).
For the compound `COc1ccccc1NC(=O)CN1CCC(C(=O)c2ccc(F)cc2)CC1`, the “activity, negative = inhibition” value is -1.8% [at 2.29 µM].
On the same count and under the same terms, in the case of `CCOC(=O)c1sc(NC(C)=O)nc1-c1ccccc1` it was -5.57% [at 2.29 µM].
As for `CN(C)c1ccc(-c2cncnc2NCc2cccs2)cc1`, the AC50 was 0.794 µM (active).
In the case of `Fc1ccc(Nc2ncncc2-c2ccccc2C(F)(F)F)cc1`, the concentration at half-maximal activity (AC50) was 0.398 µM (active).
As for `COc1ccccc1CNc1ccnc(-c2ccc3c(c2)OCO3)n1`, the half-maximal activity concentration (AC50) was 1.58 µM (active).
`CC(C)OC(=O)/C(=C\C=C\c1ccccc1)NC(=O)c1ccccc1`: the “activity, negative = inhibition” value is 14.2%.
For the compound `Cc1noc(C)c1-c1nc(N2CCN(C)CC2)c2ccccc2n1`, the “activity, negative = inhibition” value is -26.4%.
For `CN(C)CC(O)COc1cccc(OCC(O)CN(C)C)c1` (stereo not drawn), the “activity, negative = inhibition” value is -0.983%.
`CCn1c2ccccc2c2cc(NC(=O)CSc3nnc(-c4ccc(OC)c(OC)c4)n3N)ccc21`: the AC50 is 1 µM (active).
Turning to `COc1cccc(-c2cc(N(C)Cc3ccco3)ncn2)c1`, the AC50 was 25.1 µM (active).
Still for that read-out and setting: in the case of `Cn1c(=O)oc2cc(S(=O)(=O)NCCC(=O)N3CC=C(c4ccccc4)CC3)ccc21` it was 12.6 µM (active); in that of `Cc1cc2c(nc1C)CCCCN2C[C@H](C)O/N=C\[C@@H](C)[C@H](OCc1ccccc1)C(C)C`, 3.98 µM (active).
As to `C(=N/Nc1nnc2c(n1)[nH]c1ccccc12)/c1cccnc1`, the concentration at half-maximal activity (AC50) was 3.98 µM (active).
Still for that read-out and setting: in the case of `O=C(Nc1cccc(F)c1)N1CCCC2(CCN(S(=O)(=O)c3ccccc3)CC2)C1` it was 12.6 µM (active).
`COCC(=O)N1CCC2(CCCN(Cc3ccccc3)C2)CC1`: the “activity, negative = inhibition” value was -23.3%.
The same measure, in the same setting: the same measure for `N[C@H](CCCC(=O)O)C(=O)O`: -2.17%.
For `CCOC(=O)CSc1cc(CS(=O)c2ccc(Cl)cc2)nc(-c2ccccc2)n1` (stereo not drawn), the half-maximal activity concentration (AC50) was 7.08 µM (active).
Regarding `CCOc1ccc(N(C(C)C(=O)N/N=C(\C)c2cccc(NC(=O)c3ccccc3)c2)S(C)(=O)=O)cc1` (stereo not drawn), the activity, negative = inhibition is -20.9% [at 2.29 µM].
Same read-out and setting: in the case of `Cc1cc(-c2cc(C)c(O)c(C(C)(C)C)c2)cc(C(C)(C)C)c1O` it was -12.3% [at 11.4 µM].
Turning to `Cn1cccc1C(=O)C(=O)Nc1cccc(Cl)c1Cl`, the “activity, negative = inhibition” value was -26.2%.
Consider `Cc1cnc(CNc2nc(-c3ccccc3C(F)(F)F)nc3ccccc23)cn1`, for which the AC50 was 5.01 µM (active).
For the compound `N=C1SCC(=O)N1c1nc(-c2ccccc2)cs1`, the activity, negative = inhibition was 0.753% [at 2.29 µM].
The same measure, in the same setting: the same measure for `CCC(=O)Nc1ccc(/C(C)=N\NS(=O)(=O)c2ccc(C)cc2)cc1`: -25.1% [at 2.29 µM]; for `COc1ccc(C(=O)OC(C)CN2CCN(C)CC2)cc1OC` (stereo not drawn): 3.07%.
Still for that read-out and setting: in the case of `CN1CCN(c2ccc([N+](=O)[O-])cc2C(=O)N2CCOCC2)CC1` it was -0.527%.
On to `C=CC(=O)NC(NC(=O)C=C)c1ccc(Br)cc1`, for which the “activity, negative = inhibition” value was -14%.
